Publication PMC7819943, “Rice protein-binding microarrays: a tool to detect cis-acting elements near promoter regions in rice”
Over roughly 68,000 sequences, “fluorescence intensity (a.u.)” has its median near 9,100; the highest 2% begin near 16,000. The full list was thinned out, with the highest values kept by preference.

Biological target: OsWRKY34 (Oryza sativa, UniProt Q0JBA9 1-250)
Test: protein-binding microarray (RPBM); PBS, 2% BSA, 51.3 ng/ul salmon testes DNA, 50 uM zinc acetate, 200 nM TF, 25 C, 1 h; high values mean tight binding
Settings: protein: recombinant; tags: N-terminal polyhistidine and DsRed monomer fusion (pET32a); label: CyDye5-dUTP incorporated in the synthesized complementary strand; 3' TTTTT single-stranded linker to array surface; dsDNA, one strand shown
Summary of the method: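 Transcription factors were each fused at the N-terminus to a polyhistidine tag plus DsRed and expressed in E. coli BL21-CodonPlus before Ni–NTA purification. Binding to a double-stranded custom Agilent array was carried out with 200 nM protein at 25 °C for 1 h in PBS, 2% BSA, salmon testes DNA and 50 µM zinc acetate. The binding signal is per-feature fluorescence intensity, in arbitrary units, on an Axon 4000B scanner.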

Sequence of OsWRKY34 (Q0JBA9 entry or part of it): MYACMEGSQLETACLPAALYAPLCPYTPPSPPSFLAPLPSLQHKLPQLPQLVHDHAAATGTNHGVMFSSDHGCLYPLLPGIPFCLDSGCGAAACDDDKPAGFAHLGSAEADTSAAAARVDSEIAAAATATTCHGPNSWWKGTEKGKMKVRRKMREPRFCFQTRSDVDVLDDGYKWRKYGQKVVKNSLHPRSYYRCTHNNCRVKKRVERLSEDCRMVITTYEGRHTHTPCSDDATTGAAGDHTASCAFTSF

Point of comparison: “TTCAAAATGTTTGACACCGTTGACTTTTTAACACATGATCCGGAGTCACCTAGTGCAG”, binding signal 32400 fluorescence intensity (a.u.). Against it:
- TTTACCTCTCTGCCGGCCTTTGCACGCTTGTAGCCCACCACGGAGTCACCTAGTGCAG — lower, 9670 fluorescence intensity (a.u.)
- GGCACGGTTTGAACGCATTACCCATTCCCCGTTTGACTTCCGGAGTCACCTAGTGCAG — lower, 12800 fluorescence intensity (a.u.)
- GCGTTACATACATCCTTATTATGTTGTTCATGTTTATAAACGGAGTCACCTAGTGCAG — lower, 8240 fluorescence intensity (a.u.)
- CCTATATCATCCTTTGATAAGATCGACTGTTTGCTATTTACGGAGTCACCTAGTGCAG — lower, 9940 fluorescence intensity (a.u.)
- TGCCAATGCCAGGGTTTTCGTCGGTTTTACATAAATTAACCGGAGTCACCTAGTGCAG — lower, 8500 fluorescence intensity (a.u.)
- GTGGAATCGTTCGTTCTTGACTTCACCTACCAAGATTTGCCGGAGTCACCTAGTGCAG — lower, 8640 fluorescence intensity (a.u.)
- CCTCGCTCCGTCGCTCACAACCCGTCTCCTGCTCGATCCGCGGAGTCACCTAGTGCAG — lower, 9140 fluorescence intensity (a.u.)
- TAGCATGACCTTTCACCCATACATATGAGCTACTTCTCTTCGGAGTCACCTAGTGCAG — lower, 9280 fluorescence intensity (a.u.)
- TAGATAACGTCATTGACTTTTTCTCACATATTTGACCATTCGGAGTCACCTAGTGCAG — lower, 12400 fluorescence intensity (a.u.)
- TTGATACCGTTGACTTTTTAGCACATGTTTGACCATTCATCGGAGTCACCTAGTGCAG — higher, 39400 fluorescence intensity (a.u.)
- ACGCCGTTGGCTTTTTAGCATATATTTGACCATTCATCTTCGGAGTCACCTAGTGCAG — lower, 8190 fluorescence intensity (a.u.)
- GAGATATCGTTGACTTTTAGCATAACATAGACCATTCAGCCGGAGTCACCTAGTGCAG — lower, 18300 fluorescence intensity (a.u.)
- ATGTATAACACTGTTGACTTTTTAAGATATATTTGATCATCGGAGTCACCTAGTGCAG — lower, 15900 fluorescence intensity (a.u.)
- TGTTTGACATCGTTGACTTTTTAACACATGTTTCACTGTTCGGAGTCACCTAGTGCAG — higher, 36000 fluorescence intensity (a.u.)
- GACACCGTTGACTTTTTAGCACATGTTTGACCGCTCATCTCGGAGTCACCTAGTGCAG — higher, 32800 fluorescence intensity (a.u.)
- ACAATTCACAAACGAACCTCTGCTGTTAGCCGCCTCTTTCCGGAGTCACCTAGTGCAG — lower, 8190 fluorescence intensity (a.u.)
- GTTGCTTACTACCTGGTATTAGTCATTGTGGGAGTAGTTCCGGAGTCACCTAGTGCAG — lower, 8160 fluorescence intensity (a.u.)
- TGGCATTTTTTTTTTTGGAATTGAGCACTTGTTAATGTCACGGAGTCACCTAGTGCAG — lower, 8110 fluorescence intensity (a.u.)
- GCTCACCTAACCCATTCACGTGGCGCCAAACCCTCAGGGGCGGAGTCACCTAGTGCAG — lower, 8250 fluorescence intensity (a.u.)
- CACTCGTTTTCAGATCATTTTCCATGGCGCCATGGCGCCTCGGAGTCACCTAGTGCAG — lower, 8500 fluorescence intensity (a.u.)
- ATCATTTAATTCCTGCGTTTTTCCTGCGATTCAATCAAACCGGAGTCACCTAGTGCAG — lower, 11300 fluorescence intensity (a.u.)
- AGCTATATTACTCACCTTCTCTCTTTAAGCCTGTCTAGTACGGAGTCACCTAGTGCAG — lower, 10300 fluorescence intensity (a.u.)
- TTTCCCTGATCCTTTTCCTAACCCAGTGGCAGGCATCTTTCGGAGTCACCTAGTGCAG — lower, 9990 fluorescence intensity (a.u.)
- CTACTTGTGCTGTGTCTTTGTTTTTCTTTCACATTTCTAGCGGAGTCACCTAGTGCAG — lower, 14300 fluorescence intensity (a.u.)
- GTGGGTCCACTTGCTACACATACCACCCCACTTAAACTTTCGGAGTCACCTAGTGCAG — lower, 8640 fluorescence intensity (a.u.)
- ATGTTTGACGCCGTTGATATTTTAGCACATGTTTGACTGTCGGAGTCACCTAGTGCAG — lower, 11400 fluorescence intensity (a.u.)
- CCACGCCGCACCCACCCACTGCCCGTTCCGTTCCGGCGACCGGAGTCACCTAGTGCAG — lower, 10900 fluorescence intensity (a.u.)
- ATATTTTAATGAATGACACTGTTGACTTTTTGACAAACGTCGGAGTCACCTAGTGCAG — lower, 13300 fluorescence intensity (a.u.)
- AATGTTTGACACCGTTGATTTTTTTAGCACATGTTTCACCCGGAGTCACCTAGTGCAG — lower, 8960 fluorescence intensity (a.u.)
- CCGCTGCCGCTTCCGCTTCCGCTTCTTCCGTTCTGGAGACCGGAGTCACCTAGTGCAG — lower, 10400 fluorescence intensity (a.u.)
- CCTTCCGTTTGACACTGTTGACTTTTTTAAATATGTTTGACGGAGTCACCTAGTGCAG — lower, 16100 fluorescence intensity (a.u.)
- CGCCGCTGCCGTTGACCGTGTTCCGGCACTTCTTCACGACCGGAGTCACCTAGTGCAG — lower, 17400 fluorescence intensity (a.u.)
- TTGACACTGTTGACTTTTTAATATATGTTTGACTGTTCGTCGGAGTCACCTAGTGCAG — lower, 20400 fluorescence intensity (a.u.)
- ATATTTGACACCGTTGACTTTTTAGCACATGTTTGACTGTCGGAGTCACCTAGTGCAG — higher, 33000 fluorescence intensity (a.u.)
- CGGCGCGTACGCAGTCCACTACCACCACTTCCGCCGGCGCCGGAGTCACCTAGTGCAG — lower, 8450 fluorescence intensity (a.u.)
- CTTGCCGGCCTCCACCGCTAATGTTTGTGCACACAGAAAACGGAGTCACCTAGTGCAG — lower, 8330 fluorescence intensity (a.u.)
- GAACCTAGAAATATTGTCTGTTTTCCTGCCGAACTGAACTCGGAGTCACCTAGTGCAG — lower, 9900 fluorescence intensity (a.u.)
- TGAAAGGGGTTGATGTGTGGTGAAGGGTAGGTAATTTGTACGGAGTCACCTAGTGCAG — lower, 10700 fluorescence intensity (a.u.)
- GGTGGTGGTGTGAGAGCAGTAGACAGGTTTTTCTTGGGGACGGAGTCACCTAGTGCAG — lower, 8280 fluorescence intensity (a.u.)
- CTTCTGCTTCTGGTTCTGGTTCGCCTTCCTAGTTCCTACCCGGAGTCACCTAGTGCAG — lower, 8330 fluorescence intensity (a.u.)
- GAAAAATCTTTCCAGTGGTAGTGTGTTGCTCTCGGCCTCGCGGAGTCACCTAGTGCAG — lower, 8320 fluorescence intensity (a.u.)
- GCCCCGAGCGGGCCGAGCTCCCATCGTCTCATCGCCCCAACGGAGTCACCTAGTGCAG — lower, 11600 fluorescence intensity (a.u.)
- AGCCAACCACACACAATGAACCATACCACAGTTACCACAGCGGAGTCACCTAGTGCAG — lower, 10100 fluorescence intensity (a.u.)
- TTGGGGAGGATTTTTTCTTTTCATTTCATAATTAATTTCCCGGAGTCACCTAGTGCAG — lower, 11400 fluorescence intensity (a.u.)
- TGCATCTCGCCTTATCCCCGCGCCGGCGCTAGGCGAATCGCGGAGTCACCTAGTGCAG — lower, 8340 fluorescence intensity (a.u.)
- TTTTAGCACATGTTGACCGTTCGTCTTATTCAAAAAATTTCGGAGTCACCTAGTGCAG — lower, 9160 fluorescence intensity (a.u.)
- CCGAAGCGTCATCGCCGGTGGCCGTATCTTCTGCGTTGACCGGAGTCACCTAGTGCAG — lower, 15300 fluorescence intensity (a.u.)
- GCCGTATCTTCTGCGTTGACCAGATCCTTCACTGTCACGCCGGAGTCACCTAGTGCAG — lower, 19200 fluorescence intensity (a.u.)
- TGACTTTTTAGCACATGTTTGACTGTTCGTCTTATTCAAACGGAGTCACCTAGTGCAG — lower, 10200 fluorescence intensity (a.u.)
- ACGCCGCCGTTGCACTTCTCTGCACGCCATTGATCCGATCCGGAGTCACCTAGTGCAG — lower, 8480 fluorescence intensity (a.u.)
- AATGGTTTTATCGTTTTACGTGTGTACACCACTTATATATCGGAGTCACCTAGTGCAG — lower, 8060 fluorescence intensity (a.u.)
- TTCGTTGTACTTACCATCGTTGTTTAGTTTGATTTTTTTTCGGAGTCACCTAGTGCAG — lower, 8950 fluorescence intensity (a.u.)
- ACACCGTTGACTTTTTAGCACATGTTGGACTGTTCGTCTTCGGAGTCACCTAGTGCAG — higher, 39800 fluorescence intensity (a.u.)
- TTGACACCGTTGACTTTTTAGTACATGTTTGACCGTTCGTCGGAGTCACCTAGTGCAG — higher, 41400 fluorescence intensity (a.u.)
- AGTTTTTGGTAGTTTAGTTTGATACACCACTTCGTTTGATCGGAGTCACCTAGTGCAG — lower, 18600 fluorescence intensity (a.u.)
